# A number with no mark means an inactive call.
# Compound: C#CCNC(=O)CCSSCCC(=O)NCCc1ccc(C=O)c(C=O)c1
# Assay: lysine labeling ratio R10:1 (500 µM / 50 µM probe), SILAC-ABPP in living cells; higher = lower intrinsic lysine reactivity toward the probe, active = 2 or less
# Details: HeLa; probe concentrations 500 vs 50 µM
# Method in brief: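 In PBS at room temperature, living HeLa cells grown with SILAC light or heavy labels were treated with 50 µM or 500 µM of an alkyne-tagged, disulfide-linked lysine probe, with label swaps in both directions. Analysis was by LC-MS/MS on a TIMS-TOF Pro after click to biotin-azide, neutravidin capture and DTT release. For each lysine, R is the median across forward and reverse replicates of the filtered median high-probe/low-probe MS1 peptide ratio, capped at 20.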
# Sequence of UniProt P26038 (P26038 whole entry): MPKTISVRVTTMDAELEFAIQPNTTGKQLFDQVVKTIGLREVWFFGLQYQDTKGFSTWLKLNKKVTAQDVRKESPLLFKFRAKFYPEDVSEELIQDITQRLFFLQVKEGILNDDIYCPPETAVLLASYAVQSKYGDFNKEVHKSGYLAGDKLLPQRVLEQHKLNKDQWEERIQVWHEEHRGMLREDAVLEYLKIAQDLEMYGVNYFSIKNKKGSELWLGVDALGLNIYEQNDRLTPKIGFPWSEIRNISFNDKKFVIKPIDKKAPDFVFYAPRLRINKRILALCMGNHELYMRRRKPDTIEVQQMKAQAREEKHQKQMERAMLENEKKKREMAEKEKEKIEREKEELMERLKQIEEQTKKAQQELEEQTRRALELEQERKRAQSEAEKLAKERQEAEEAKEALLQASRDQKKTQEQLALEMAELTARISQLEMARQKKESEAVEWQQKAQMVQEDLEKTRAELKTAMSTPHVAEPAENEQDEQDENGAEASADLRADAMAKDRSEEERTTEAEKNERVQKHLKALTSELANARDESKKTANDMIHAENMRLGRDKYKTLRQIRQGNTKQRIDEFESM
# Sequence of UniProt O14763 (O14763 whole entry): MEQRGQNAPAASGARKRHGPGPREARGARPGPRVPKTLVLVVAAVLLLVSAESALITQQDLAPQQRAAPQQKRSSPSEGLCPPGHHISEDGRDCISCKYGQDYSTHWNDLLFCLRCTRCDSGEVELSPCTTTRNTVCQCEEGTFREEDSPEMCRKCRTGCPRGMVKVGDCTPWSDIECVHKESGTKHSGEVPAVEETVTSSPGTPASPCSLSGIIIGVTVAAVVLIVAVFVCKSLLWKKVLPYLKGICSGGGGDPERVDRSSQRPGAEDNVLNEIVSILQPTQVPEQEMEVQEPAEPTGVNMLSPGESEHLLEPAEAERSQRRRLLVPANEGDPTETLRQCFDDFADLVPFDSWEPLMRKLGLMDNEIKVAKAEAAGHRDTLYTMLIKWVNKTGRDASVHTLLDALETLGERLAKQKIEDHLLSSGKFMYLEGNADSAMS
# Sequence of UniProt P26447 (P26447 whole entry, looked up): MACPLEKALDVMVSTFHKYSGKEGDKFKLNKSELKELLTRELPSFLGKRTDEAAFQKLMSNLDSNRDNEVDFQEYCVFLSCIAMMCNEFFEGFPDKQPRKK
# Sequence of UniProt O14786 (O14786 whole entry): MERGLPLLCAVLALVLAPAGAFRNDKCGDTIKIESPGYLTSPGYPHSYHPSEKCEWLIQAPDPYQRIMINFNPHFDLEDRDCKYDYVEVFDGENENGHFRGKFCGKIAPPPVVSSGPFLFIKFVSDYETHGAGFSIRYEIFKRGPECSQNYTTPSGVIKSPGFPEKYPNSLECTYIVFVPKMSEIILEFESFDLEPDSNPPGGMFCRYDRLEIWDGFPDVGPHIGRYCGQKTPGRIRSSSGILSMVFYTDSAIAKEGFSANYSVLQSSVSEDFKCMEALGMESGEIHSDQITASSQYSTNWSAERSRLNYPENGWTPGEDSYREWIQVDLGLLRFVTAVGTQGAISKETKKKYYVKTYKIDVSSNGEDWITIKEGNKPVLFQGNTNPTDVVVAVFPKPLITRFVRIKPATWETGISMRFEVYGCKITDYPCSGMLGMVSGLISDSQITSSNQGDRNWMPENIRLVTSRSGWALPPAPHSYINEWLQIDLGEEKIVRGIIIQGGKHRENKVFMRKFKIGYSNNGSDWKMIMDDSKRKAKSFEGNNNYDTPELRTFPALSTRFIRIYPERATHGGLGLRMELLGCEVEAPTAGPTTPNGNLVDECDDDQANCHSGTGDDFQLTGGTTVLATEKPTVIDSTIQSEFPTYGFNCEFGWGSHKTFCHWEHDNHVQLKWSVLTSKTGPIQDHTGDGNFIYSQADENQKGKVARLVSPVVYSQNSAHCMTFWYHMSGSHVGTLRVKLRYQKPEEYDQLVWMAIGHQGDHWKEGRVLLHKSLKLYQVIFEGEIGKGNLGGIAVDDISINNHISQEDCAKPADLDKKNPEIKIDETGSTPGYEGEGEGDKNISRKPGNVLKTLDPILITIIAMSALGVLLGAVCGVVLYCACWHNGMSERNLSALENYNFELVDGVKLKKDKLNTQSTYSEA
# Sequence of UniProt P46531 (P46531 whole entry): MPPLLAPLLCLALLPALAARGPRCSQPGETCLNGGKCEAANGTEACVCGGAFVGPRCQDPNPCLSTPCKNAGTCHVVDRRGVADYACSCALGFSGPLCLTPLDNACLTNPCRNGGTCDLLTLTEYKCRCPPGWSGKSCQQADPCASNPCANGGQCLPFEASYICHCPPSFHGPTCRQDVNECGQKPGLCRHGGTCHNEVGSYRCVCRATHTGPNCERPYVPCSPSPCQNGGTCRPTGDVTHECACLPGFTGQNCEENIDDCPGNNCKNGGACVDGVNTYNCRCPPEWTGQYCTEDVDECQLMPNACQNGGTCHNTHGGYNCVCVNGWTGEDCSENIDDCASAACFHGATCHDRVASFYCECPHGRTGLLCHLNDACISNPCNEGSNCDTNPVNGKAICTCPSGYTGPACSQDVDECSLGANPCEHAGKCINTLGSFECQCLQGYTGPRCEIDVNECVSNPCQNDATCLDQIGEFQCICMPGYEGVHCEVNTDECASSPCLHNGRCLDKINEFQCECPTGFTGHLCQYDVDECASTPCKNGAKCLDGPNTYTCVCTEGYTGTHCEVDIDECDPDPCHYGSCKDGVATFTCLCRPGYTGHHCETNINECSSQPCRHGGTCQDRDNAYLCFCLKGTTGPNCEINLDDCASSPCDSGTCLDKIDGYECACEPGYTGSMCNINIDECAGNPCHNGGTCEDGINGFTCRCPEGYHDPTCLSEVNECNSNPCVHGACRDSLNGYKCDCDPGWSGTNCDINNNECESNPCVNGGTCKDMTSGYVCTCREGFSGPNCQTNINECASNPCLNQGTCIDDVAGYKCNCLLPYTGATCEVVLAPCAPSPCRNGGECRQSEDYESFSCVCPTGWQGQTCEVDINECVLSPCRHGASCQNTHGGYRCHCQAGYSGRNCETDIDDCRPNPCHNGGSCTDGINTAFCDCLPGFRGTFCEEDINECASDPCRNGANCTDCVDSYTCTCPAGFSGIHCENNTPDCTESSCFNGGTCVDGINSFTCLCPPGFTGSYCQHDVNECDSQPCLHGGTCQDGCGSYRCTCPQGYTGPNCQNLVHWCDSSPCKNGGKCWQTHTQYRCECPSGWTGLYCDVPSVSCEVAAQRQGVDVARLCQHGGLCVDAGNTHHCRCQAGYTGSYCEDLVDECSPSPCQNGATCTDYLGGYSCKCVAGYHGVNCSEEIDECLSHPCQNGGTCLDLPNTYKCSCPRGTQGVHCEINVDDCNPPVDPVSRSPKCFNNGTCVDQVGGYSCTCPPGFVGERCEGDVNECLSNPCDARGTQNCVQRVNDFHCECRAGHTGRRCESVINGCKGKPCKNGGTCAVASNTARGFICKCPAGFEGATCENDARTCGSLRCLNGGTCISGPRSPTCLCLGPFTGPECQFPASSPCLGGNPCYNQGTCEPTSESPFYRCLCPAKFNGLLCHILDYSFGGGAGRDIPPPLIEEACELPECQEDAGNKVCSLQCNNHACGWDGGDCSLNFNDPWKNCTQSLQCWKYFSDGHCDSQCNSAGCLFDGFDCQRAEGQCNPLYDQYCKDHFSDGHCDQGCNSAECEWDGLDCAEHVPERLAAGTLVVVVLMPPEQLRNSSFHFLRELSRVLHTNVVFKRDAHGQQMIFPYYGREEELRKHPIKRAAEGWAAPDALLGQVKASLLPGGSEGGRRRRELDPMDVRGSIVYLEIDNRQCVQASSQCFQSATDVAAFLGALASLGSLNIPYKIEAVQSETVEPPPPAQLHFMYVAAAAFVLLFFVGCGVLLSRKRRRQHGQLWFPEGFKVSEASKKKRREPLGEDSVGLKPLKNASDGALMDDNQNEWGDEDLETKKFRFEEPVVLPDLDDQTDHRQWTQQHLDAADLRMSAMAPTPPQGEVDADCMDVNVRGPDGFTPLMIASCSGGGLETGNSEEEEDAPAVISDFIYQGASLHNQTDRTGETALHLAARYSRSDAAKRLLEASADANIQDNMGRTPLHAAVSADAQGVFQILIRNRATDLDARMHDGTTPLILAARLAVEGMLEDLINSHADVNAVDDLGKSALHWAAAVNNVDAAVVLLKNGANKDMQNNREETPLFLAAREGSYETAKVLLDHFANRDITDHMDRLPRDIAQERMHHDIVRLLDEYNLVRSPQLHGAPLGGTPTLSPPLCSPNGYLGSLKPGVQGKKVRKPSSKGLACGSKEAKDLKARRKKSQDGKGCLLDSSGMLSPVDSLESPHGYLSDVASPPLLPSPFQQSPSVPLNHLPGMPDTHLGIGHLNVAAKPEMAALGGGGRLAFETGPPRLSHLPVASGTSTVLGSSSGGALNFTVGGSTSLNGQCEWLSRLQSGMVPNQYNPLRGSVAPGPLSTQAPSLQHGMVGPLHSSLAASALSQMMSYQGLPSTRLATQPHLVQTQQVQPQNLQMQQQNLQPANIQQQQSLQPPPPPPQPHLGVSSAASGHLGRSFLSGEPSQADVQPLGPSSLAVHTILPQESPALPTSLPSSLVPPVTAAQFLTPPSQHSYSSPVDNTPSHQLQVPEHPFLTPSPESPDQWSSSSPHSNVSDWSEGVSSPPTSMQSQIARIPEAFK
# Sequence of UniProt Q9NX63 (Q9NX63 whole entry): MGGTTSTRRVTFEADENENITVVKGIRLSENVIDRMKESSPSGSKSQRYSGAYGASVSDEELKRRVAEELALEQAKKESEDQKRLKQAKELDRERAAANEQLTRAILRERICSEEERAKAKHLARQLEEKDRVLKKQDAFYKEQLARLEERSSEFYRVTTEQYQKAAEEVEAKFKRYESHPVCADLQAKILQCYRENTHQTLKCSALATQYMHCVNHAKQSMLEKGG
# Sequence of UniProt O95292 (O95292 whole entry): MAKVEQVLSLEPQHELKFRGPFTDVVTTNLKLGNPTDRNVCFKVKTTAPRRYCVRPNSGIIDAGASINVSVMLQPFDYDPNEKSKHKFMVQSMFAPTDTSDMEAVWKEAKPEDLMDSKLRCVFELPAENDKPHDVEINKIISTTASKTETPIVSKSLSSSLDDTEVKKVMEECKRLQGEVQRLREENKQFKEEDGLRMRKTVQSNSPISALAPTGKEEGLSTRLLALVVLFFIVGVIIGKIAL
row,Target,lysine labeling ratio R10:1
1,S100A4 (lysine site: K57) (UniProt P26447),3.85
2,NRP1 (lysine site: K534) (UniProt O14786),2.17
3,VIM (lysine site: K373) (UniProt P08670),7.19
4,MSN (lysine site: K79) (UniProt P26038),2.55
5,VASN (lysine site: K333) (UniProt Q6EMK4),1.84 (active)
6,UniProt Q8WXI7 (lysine site: K12623),3.22
7,UniProt P62273 (lysine site: K33),1.51 (active)
8,LNPEP (lysine site: K624) (UniProt Q9UIQ6),0.72 (active)
9,VAPB (lysine site: K174) (UniProt O95292),1.61 (active)
10,CACNA2D1 (lysine site: K690) (UniProt P54289),3.51
11,RALA (lysine site: K159) (UniProt P11233),0.885 (active)
12,ATRN (lysine site: K1133) (UniProt O75882),1.81 (active)
13,CHCHD3 (lysine site: K45) (UniProt Q9NX63),1.56 (active)
14,RPL22 (lysine site: K52) (UniProt P35268),7.72
15,ARPC2 (lysine site: K186) (UniProt O15144),1.46 (active)
16,KTN1 (lysine site: K543) (UniProt Q86UP2),5.74
17,MSN (lysine site: K388) (UniProt P26038),1.79 (active)
18,UniProt Q8N441 (lysine site: K30),3.03
19,ARPC2 (lysine site: K275) (UniProt O15144),2.12
20,UniProt Q14574 (lysine site: K662),1.83 (active)
21,PFKP (lysine site: K688) (UniProt Q01813),1.74 (active)
22,TNFRSF10B (lysine site: K72) (UniProt O14763),3.31
23,NOTCH1 (lysine site: K1607) (UniProt P46531),6.4

# — the supplement of paper PMC11001985
